# CYP2C19 activ – increases human CYP2C19 enzyme activity; P33261; recombinant CYP2C19, luciferin-H EGE luminescence; hits give high values; 0 = fully inhibited enzyme, 1 = untreated enzyme; activation factor at 5 µM; 96,000 tested, under 10 active; AID 1025;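 active means activation factor of at least 2 at 5 µM in the primary screen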
# CYP2C9 act – increases human cytochrome P450 2C9 activity. P11712. recombinant CYP2C9, luciferin-H conversion, luminescence; hits give high values; factor 1 = untreated enzyme, 0 = blocked. activation factor at 5 µM. 96,000 tested, 1.4% active;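 active means activation factor of 2 or more for CYP2C9 at a 5 µM dose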
# Target sequence (P11712 whole entry, looked up): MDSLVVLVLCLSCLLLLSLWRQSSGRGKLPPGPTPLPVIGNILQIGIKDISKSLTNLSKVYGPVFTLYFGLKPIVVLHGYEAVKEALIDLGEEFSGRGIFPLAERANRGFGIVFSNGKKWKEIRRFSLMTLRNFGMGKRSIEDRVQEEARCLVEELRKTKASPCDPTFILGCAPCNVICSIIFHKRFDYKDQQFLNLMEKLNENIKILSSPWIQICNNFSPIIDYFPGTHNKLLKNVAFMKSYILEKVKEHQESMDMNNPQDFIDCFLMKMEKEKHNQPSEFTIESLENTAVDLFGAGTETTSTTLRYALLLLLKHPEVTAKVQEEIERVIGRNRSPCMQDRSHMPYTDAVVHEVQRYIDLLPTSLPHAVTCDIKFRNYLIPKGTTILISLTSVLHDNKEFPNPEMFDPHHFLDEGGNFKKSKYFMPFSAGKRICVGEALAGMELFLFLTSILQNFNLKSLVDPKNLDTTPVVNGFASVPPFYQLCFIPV
# PostGolgi ctrl – yeast control strain growth, post-Golgi counter-screen; efflux-deficient yeast background strain, growth absorbance A615, 16 h; inhibition, % at 10 µM; 98,000 tested, 5% active; AID 738
# PostGolgi yeast – growth inhibition of a yeast mutant, post-Golgi transport screen | inhibition, % at 10 µM | AID 739 | 98,000 tested, 0.9% active | post-Golgi transport phenotypic cell assay;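 further: yeast cells grown in 1536-well plates; yeast grown about 18 h at 30C before absorbance read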
# CYP2C9 inhib – inhibitors of human CYP2C9; P11712; CYP2C9 Supersomes, luciferin-H conversion, luminescence; inhibition, % at 5 µM; 96,000 tested, 20% active; AID 777;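 active means blocking of liver enzyme CYP2C9 beyond about 50% at 5 µM, limit read from the data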
# CYP2C19 inhib – human CYP2C19 inhibition. AID 778. inhibition, % at 5 µM. CYP2C19 Supersomes, luciferin-H EGE luminescence, 30 min. 96,000 tested, 21% active. P33261;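 active means CYP2C19 inhibition above a set limit at 5 µM in the primary screen, cut at about 50% in these data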
# Hits are given with their value; n = inactive; x = no result given. The list is not random: actives were taken first. Their share in the collection is about 32%. Unless noted, no stated cut-off is given here; in the data, active means inhibition above about 30%; inactive means the rest.
SMILES,CYP2C19 activ,CYP2C9 act,PostGolgi ctrl,PostGolgi yeast,CYP2C9 inhib,CYP2C19 inhib
O=C(Nc1cc(C(F)(F)F)ccc1-n1cncn1)c1ccc(Cl)cc1,n,n,n,n,n,73.5
Cc1cccc(C)c1NS(=O)(=O)c1ccc(F)cc1,n,n,n,n,75,99
Cc1ccc(Nc2nc(-c3ccc(S(=O)(=O)N4CCCC4)cc3)cs2)cc1C,n,n,n,n,54,n
O=C(COc1ccccc1)NCCc1cn2ccsc2n1,n,n,n,n,n,84.0
Cc1c(NC(=O)C(C)Sc2nnc(-c3ccccc3)o2)c(=O)n(-c2ccccc2)n1C (stereo not given),n,n,n,n,n,70
O=C(CSCc1cnn(-c2ccccc2)c1-n1cccc1)NCC1CCCO1 (stereo not given),n,n,n,n,79,80
Brc1ccc2nc(CSc3ncn[nH]3)cn2c1,n,n,n,n,n,52.3
CC(C)NC(=S)N/N=C1\CCCCC1C1CCCCC1 (stereo not given),n,n,30.2,n,80.5,62.9
CCOC(=O)CC(=O)CSc1nc2c(c(C)c1C#N)CCC2,n,n,n,n,n,n
O=C1CCC(=O)N1CN(C(=O)c1ccco1)c1ccccc1,n,n,n,n,n,n
Cc1cc(NCCN2CCOCC2)n2nc(C)c(-c3ccc(Cl)cc3)c2n1,n,n,34,47,57,n
Cc1nnsc1C(=O)NC1CCCCC1,n,n,n,n,n,n
C=CCn1c(CCNC(=O)c2cccs2)nnc1SCC(=O)Nc1cccc(C(C)=O)c1,n,n,n,n,74,n
O=C(NC1=NCCS1)c1sc2ccccc2c1Cl,n,n,n,n,n,n
CCOc1ccccc1C(=O)N(CCC(=O)OC)c1ccccn1,n,n,n,n,n,53
O=C(NC(C(=O)c1ccccc1)N1CCOCC1)c1ccccc1 (stereo not given),n,n,n,n,91,79
Cc1ccc2nc(-c3ccc(S(=O)(=O)N4CCOCC4)cc3)cn2c1,n,n,n,n,n,n
Cc1ccc2c(c1)N(CCC(=O)NCCN1CCOCC1)C(=O)CO2,n,n,n,n,n,n
Cn1cnnc1SCC(=O)NC(=O)NC1CCCC1,n,n,n,n,n,n
O=C(NC1=NCCS1)c1cccc(S(=O)(=O)N2CCCCC2)c1,n,n,x,x,n,n
CCCCN(Cc1ccccc1)S(=O)(=O)c1ccc2[nH]c(=O)oc2c1,n,n,n,n,n,75.6
COc1ccc(N(C(C)C(=O)NCc2ccco2)S(C)(=O)=O)cc1 (stereo not given),n,n,n,n,n,n
CCN(CC)CCCN1C(=O)C(=O)/C(=C(/O)c2ccc3c(c2)CC(C)O3)C1c1ccncc1 (stereo not given),n,n,x,x,n,n
CN(CCc1ccccn1)C1CC(=O)N(c2ccc(Cl)cc2)C1=O (stereo not given),n,n,n,n,n,n
Cc1ccc(S(=O)(=O)c2cnc(-c3ccccc3)nc2Oc2ccccc2)cc1,n,n,n,n,n,n
SMILES,CYP2C19 activ,CYP2C9 act,PostGolgi ctrl,PostGolgi yeast,CYP2C9 inhib,CYP2C19 inhib
CN(CCCNC(=O)C1CCN(S(=O)(=O)N2CCC3(CC2)OCCO3)CC1)Cc1ccccc1,n,n,n,n,n,n
COc1ccccc1S(=O)Cc1ccc(C(=O)NCc2ccccc2Cl)o1 (stereo not given),n,n,n,n,n,n
CC1CCCCC1NC(=O)Cn1[nH]c(=O)c2ccccc2c1=O (stereo not given),n,n,n,n,n,n
O=C(CSc1nc2ccccc2o1)NCC(=O)c1ccccc1,n,n,n,n,n,61.0
Nc1ncc2c(n1)CC(c1ccco1)CC2=O (stereo not given),n,n,n,n,n,n
Cc1cc(C)c(Cn2cnc(-c3ccc([N+](=O)[O-])cc3)c2)c(C)c1,n,n,33,n,n,n
O=C(COc1ccccc1)Nn1cnc2ccccc21,n,n,n,n,n,n
CCc1cc2c3c(c(=O)oc2cc1O)CCCC3,n,n,n,n,72,62
CCc1nnc(NC(=O)[C@@H](NC(=O)c2cccc(S(=O)(=O)N(CC)CC)c2)C(C)C)s1,n,n,n,n,72.2,79.1
Cc1ccc(/C(N)=N/OC(=O)COc2ccccc2Cl)cc1,n,n,n,n,n,n
Cn1c(=O)c2nc(-c3ccccc3)oc2c2ccccc21,n,n,61.3,n,n,n
CCn1cc(C(=O)NC2CC3CCC2C3)c(=O)c2ccc(C)nc21 (stereo not given),n,n,x,x,n,n
Cc1cccn2c(=O)c(/C=C(\C#N)S(=O)(=O)c3ccccc3)c(N3CCC(C(N)=O)CC3)nc12,n,n,n,n,82,n
O=C(Nc1cccc(NC(=O)c2ccc(-c3ccc(Br)cc3)o2)c1)c1ccccc1,n,n,n,n,n,n
Cc1cccc2cc(CN(CC3CCCO3)C(=O)c3ccncc3)c(=O)[nH]c12 (stereo not given),n,n,n,n,83,89
CC1CCCCN1c1ncnc2ccccc12 (stereo not given),n,n,n,n,n,n
NNC(=O)CNC(=O)c1cccc(Br)c1,n,n,n,n,n,n
CCCCn1c(=O)c2ccccc2c2ccccc2c1=O,n,n,n,n,72,82
O=C1COc2ccc(C(=O)NCc3ccco3)cc2N1,n,n,n,n,n,n
O=C(CSc1nc(-c2ccccc2)nc2c1CCCC2)N1CCOCC1,n,n,n,n,n,n
Cc1cccc(N2CCN(C(=O)C(C)C)CC2)c1C,n,n,85.4,90.9,n,n
CCSc1nnc(C)n1-c1ccc(C(=O)O)cc1,n,n,n,n,n,n
O=C(OCn1nnc2ccccc2c1=O)c1cccnc1,n,n,n,n,n,n
CCn1cc(C(=O)N2CCCc3ccccc32)c2cc(OC)c(OC)cc2c1=O,n,n,n,n,n,56
CC(C)(C)c1ccc(OCc2nc(-c3ccccn3)no2)c(Br)c1,n,n,32,n,n,n
Cc1ccc(Nc2cc(-n3cccn3)ncn2)c(C)c1,n,n,n,n,n,61
COc1ccc(Nc2nnc(SCc3cc(=O)n4ccsc4n3)s2)cc1,n,n,n,n,n,n
CCOC(=O)C1=C(C)Nc2ncnn2C1c1cccs1 (stereo not given),n,n,n,n,n,n
O=C(OCC(=O)N1CCN(C(=O)c2ccco2)CC1)c1cc(-c2ccccc2)nc2ccccc12,n,n,47,44,76,n
O=C(NCc1cccs1)C1CC(=O)N(C2CCCC2)C1 (stereo not given),n,n,n,n,n,n
